In article PMC6919601, “Identification of Plasmodium dipeptidyl aminopeptidase allosteric inhibitors by high throughput screening” (PLoS ONE, 2019):
In all, about 110,000 compounds went through this assay and about 230 (0.21%) showed an effect of 50% or more. Only a selection was taken, and strong results are over-represented in it overall.

Target: DPAP1 (Plasmodium falciparum, UniProt Q8IIJ9)
Experiment: primary screen, percent inhibition; read by cleavage of a fluorogenic dipeptide substrate; higher = more effect of the substance
Design: species or system P. falciparum D10 trophozoite lysates; single well
Method: HTS was performed in black 384-well plates. The first and last two columns of each plate contained our negative (DMSO) and positive (10 μM JCP410) controls, and the 20 central columns the test compounds at 10 μM. Compounds were first diluted 50-fold into assay buffer (50 mM sodium acetate, 5 mM MgCl2, 10 mM β-mercaptoethanol, and 0.1% CHAPS, pH 5.5) from a 10 mM DMSO stock plates. One microliter of this 200 μM intermediate stock plate was dispensed into the assay plate. […] After 30 min, the reaction was quenched with 20 μL of 0.5 M acetic acid, and the fluorescent intensity measured at 523 nm (λex = 492 nm) using an Analyst HT multimode plate reader (Molecular Devices).
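Further: 30 min substrate incubation versus DMSO and 10 µM JCP410 controls.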

DPAP1, sequence (Q8IIJ9 whole entry, looked up): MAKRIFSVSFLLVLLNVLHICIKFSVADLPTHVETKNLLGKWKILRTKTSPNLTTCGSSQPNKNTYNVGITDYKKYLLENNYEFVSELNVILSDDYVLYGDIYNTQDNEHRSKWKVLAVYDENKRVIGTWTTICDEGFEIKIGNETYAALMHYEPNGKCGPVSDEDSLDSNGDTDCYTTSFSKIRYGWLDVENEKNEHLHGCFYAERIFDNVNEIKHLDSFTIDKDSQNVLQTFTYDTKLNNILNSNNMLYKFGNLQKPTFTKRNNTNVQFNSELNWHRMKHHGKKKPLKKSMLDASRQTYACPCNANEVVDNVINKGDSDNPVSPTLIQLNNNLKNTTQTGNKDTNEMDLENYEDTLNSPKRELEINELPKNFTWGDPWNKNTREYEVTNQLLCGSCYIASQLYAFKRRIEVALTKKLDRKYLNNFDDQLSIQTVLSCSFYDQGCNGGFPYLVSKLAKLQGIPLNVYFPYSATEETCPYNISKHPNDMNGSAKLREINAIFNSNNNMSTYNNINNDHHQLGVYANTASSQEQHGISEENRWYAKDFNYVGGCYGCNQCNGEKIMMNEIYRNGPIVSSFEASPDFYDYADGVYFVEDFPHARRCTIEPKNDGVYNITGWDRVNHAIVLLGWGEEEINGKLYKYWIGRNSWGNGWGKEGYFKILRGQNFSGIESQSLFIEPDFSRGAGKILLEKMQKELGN

Row | Compound | % Inhibition @ 10 uM [%]
1 | O=C(Nc1ccc(F)c(Cl)c1)c1cc2nc(C(F)F)cc(C(F)F)n2n1 | -8.02
2 | COc1ccc(C(=O)CCN(C)C)cc1 | 3.82
3 | CN(C)c1ccc(NC(=O)C23CC4CC(C2)CC(n2cnc(Cl)n2)(C4)C3)cc1 | -0.305
4 | Cc1ccc(-c2csc(C3C(N)=NC(S)=C(C#N)C34CCCCC4)n2)cc1 (centres unmarked) | 89.8
5 | COc1ccc(CN2CCN(c3cccc(C)c3C)CC2)cc1OC | 9.04
6 | c1ccc(CN2CCn3c4c(c5ccccc53)CCCC42)cc1 (centres unmarked) | -1.25
7 | CC(c1ccccc1)N1CSC2=C(C#N)C(c3cccs3)CC(=O)N2C1 (centres unmarked) | 68
8 | CCc1ccc(CNC(=O)NCc2noc3ccc(C)cc23)cc1 | 2.19
9 | CC(=O)N/C(=C\c1ccccc1)C(=O)Nc1ccc(Cl)cc1 | -6.99
10 | CCS(=O)CCSc1nc(-c2cccs2)cc(-c2ccccc2)c1C#N (centres unmarked) | 7.76
11 | COc1ccccc1-c1nnc2sc(/C=C/c3ccccc3)nn12 | 6.01
12 | CCCC(=O)n1nc2c3c(cccc31)C(=O)c1ccccc1-2 | -2.75
13 | Cc1sc2ncn(CC(=O)NC3CCCC(C)C3C)c(=O)c2c1S(=O)(=O)N1CCC(C)CC1 (centres unmarked) | -4.67
14 | Cc1cccc(C)c1-n1c(C)cc(/C=C2\NC(=O)NC2=O)c1C | 4.83
15 | Sc1nc(-c2ccccc2)cn1-c1ccccc1 | 37.1
16 | N#Cc1c(C(F)(F)F)cc(-c2ccccc2)nc1S | 73.6
17 | CCCCSCCCNC(=O)C1CCC(CNS(=O)(=O)c2ccc(C)cc2)CC1 (centres unmarked) | 5.47
18 | CCn1cc2c(n1)-c1c(oc(C(=O)NCc3cccc(Br)c3)c1C)CC2 | 13.8
19 | COc1ccc(N2CCN(C(=O)CN(C)S(=O)(=O)c3ccc(C)cc3)CC2)cc1 | -5.35
20 | O=c1c2c3c(sc2[nH]c(=S)n1Cc1ccccc1)CCCC3 | 3.06
21 | CC(=O)c1ccc(OCCOc2ccc(C(C)=O)cc2)cc1 | -6.82
22 | Cc1ccc(OCCNC(=O)Cn2cnc3c(=O)n(C)c(=O)n(C)c32)cc1C | -9.26
23 | Cc1cccc(NC(=O)COc2ccc(C)cc2C)c1 | -2.32
24 | COC(=O)/C(C#N)=C/c1ccc(C)o1 | -0.256
25 | CC(C(=O)O)c1cc(C(=O)c2ccccc2)sc1-c1ccccc1 (centres unmarked) | 6.08

Row | Compound | % Inhibition @ 10 uM [%]
26 | c1ccc(C2CCC(NCc3ccncc3)CC2)cc1 (centres unmarked) | 97.8
27 | CCC1(C)Cc2c(sc3nc(SCC(=O)c4ccccc4)nc(N)c23)CO1 (centres unmarked) | 0.992
28 | Cc1ccc(-c2cc(C(F)F)n3ncc(C(=O)n4c(C)nc5ccccc54)c3n2)cc1 | 50
29 | Cc1ccc(-c2noc(CCC(=O)NCc3ccc(F)cc3Cl)n2)cc1 | -0.999
30 | COc1ccc(/C=C(\C#N)C(N)=S)cc1 | -2.51
31 | Cc1cc2nc(O)c(O)nc2cc1S(=O)(=O)N1CCN(CCOc2ccc(Cl)cc2)CC1 | 52.3
32 | CCCOc1ccc(C2C3=C(O)CC(C)(C)CC3=NC(C)=C2C(=O)Nc2ccccc2OC)cc1 (centres unmarked) | -0.864
33 | CC(C)CNCC(=O)Nc1sc2c(c1C(=O)Nc1ccc(Br)cc1)CCC2 | -6.07
34 | COc1ccc(-n2cc(-c3ccc(C)cc3)nc2SCC(=O)NCC2CCCO2)cc1 (centres unmarked) | 4.33
35 | COc1ccc2cc3cc(C(=O)NCCN4CCN(Cc5ccccc5)CC4)sc3nc2c1 | 94.4
36 | CCCCN(C)C(=O)CCNC(=O)Cn1ccc2ccccc2c1=O | 7.85
37 | COc1ccc(Br)cc1CNC(=O)c1ccc2c(c1)ncn2C1CCCC1 | 3.66
38 | CCN(C(=O)c1ccco1)c1nc(-c2ccccc2)cs1 | 72.9
39 | Cc1ccc(-c2cc(C(F)F)n3ncc(C(=O)NC(C)c4ccccc4)c3n2)cc1 (centres unmarked) | 0.778
40 | CCOc1ccc(C2CC(=O)N3CN(C(C)c4ccccc4)CSC3=C2C#N)cc1 (centres unmarked) | 53.1
41 | O=C1CC(c2nc(-c3ccccc3)cs2)C2(CCCCC2)O1 (centres unmarked) | 4.08
42 | Cc1cc(C)n(CC(O)Cn2c3ccccc3c3ccccc32)n1 (centres unmarked) | -10.2
43 | C/N=C1/S/C(=C\c2ccc(N3Cc4ccccc4C3)cc2)C(=O)N1C | -5.19
44 | CSc1nc(N)c2c3c(sc2n1)CN(Cc1ccccc1)CC3 | -1.66
45 | CCc1nnc(NC(=O)CSc2nc(C(F)(F)F)cc(C)c2C#N)s1 | 59.2
46 | Cc1cccc(Oc2nc3c(C)cccn3c(=O)c2/C=C(\C#N)C(=O)NCC2CCCO2)c1 (centres unmarked) | -9.06
47 | COc1ccc(N(C(C)C(=O)Nc2ccc(C(C)C)cc2)S(C)(=O)=O)cc1 (centres unmarked) | -1.57
48 | COc1ccc2cc3cc(C(=O)NCCN4CCc5ccccc5C4)sc3nc2c1 | 4.61
49 | Cc1ccccc1-n1cc(-c2ccc3c(c2)OCO3)nc1S | 83.7
50 | O=c1ncn(-c2ccccc2F)c2ncccc12 | -10.2

Row | Compound | % Inhibition @ 10 uM [%]
51 | Cc1ccnc(NC(=O)c2ccc(C)c(C)c2)c1 | 2.64
52 | COc1ccc(CNC(=O)Cn2ncn3cccc3c2=O)cc1 | -5.15
53 | COc1ccc2cc3cc(C(=O)N(C)Cc4ccccc4)sc3nc2c1 | 0.402
54 | CCOC(=O)c1cc(C)n(CC2CCC(C(=O)Nc3cccc(C)n3)CC2)c1C (centres unmarked) | -0.943
55 | COc1ccc(C2=NN3C(C2)c2cc(OC)ccc2OC3(C)C)cc1 (centres unmarked) | 43.8
56 | CCCCCCc1cc2cc(C#N)c(=O)oc2cc1O | 67.5
57 | Cc1cc(C(=O)NCCc2ccccc2)c2c(C)nn(-c3ccccc3)c2n1 | -6.46
58 | C=CCc1cc(/C=C2/NC(=O)N(Cc3ccccc3F)C2=O)cc(OC)c1O | -2.63
59 | COc1ccc(-c2noc(CCC(=O)NCc3cc(OC)ccc3OC)n2)cc1 | 0.675
60 | CCOc1ccc(C(=O)CCNCCC(=O)O)cc1 | 44.5
61 | COCCNC(=O)CCN1C(=O)c2ccccc2Sc2ncccc21 | -2.97
62 | COc1ccccc1S(=O)Cc1ccc(C(=O)NCCc2ccc(Cl)cc2)o1 (centres unmarked) | -4.96
63 | CCc1cc2c(cc3c(=O)n(CC(=O)NCCc4ccc(OC)c(OC)c4)nc(CC)n32)s1 | 3.29
64 | CCOc1c(/C=C2/S/C(=N\c3ccccc3)N(C)C2=O)cccc1OC | 1.57
65 | COc1ccc2nc(C)n3c4ccccc4c(NC(C)=O)c3c2c1 | 2.4
66 | O=c1[nH]c(=S)[nH]c2sc3c(c12)CCC1(CCCCC1)C3 | 5.93
67 | N#CC1=C2SCN(C3CCCC3)CN2C(=O)CC1c1cccs1 (centres unmarked) | 48.2
68 | COc1cccc(C2=NS(=O)(=O)N(C)C(C(=O)N3CCCC3)=C2)c1 | 3.92
69 | COc1cc(-c2nnc3sc(/C=C/c4ccccc4)nn23)cc(OC)c1OC | 59.6
70 | COc1ccc(C2C3CCc4ccc(OC)cc4C3=NN2/C(C)=C/C(C)=O)cc1 (centres unmarked) | 22.9
71 | CCOc1cc(CN2CCN(C)CC2)ccc1O | 2.33
72 | Cc1nn(C)c(C)c1/C=C(/C(=O)C(C)C)n1cncn1 | 0.00706
73 | O=c1c2c3c(sc2[nH]c(=S)n1-c1ccccc1)CC1(CCCCC1)CC3 | 0.774
74 | Cc1nc2c3ccccc3n3c(CCCC(=O)O)nnc3n2n1 | -2.92
75 | CNS(=O)(=O)c1cn(CC(=O)NCc2ccccn2)cc1S(=O)(=O)NC | -7.87

Row | Compound | % Inhibition @ 10 uM [%]
76 | N#CCNC(=O)[C@H](CC1CCCCC1)NC(=O)c1sccc1Br | 1.35
77 | CC1(C)Cc2c(sc3[nH]c(=S)[nH]c(=S)c23)CO1 | 15
78 | O=C1CN(S(=O)(=O)c2ccccc2)CCN1S(=O)(=O)c1ccccc1 | 60.8
79 | CC12CC3CC(C)(C1)CC(OCCNC(=O)c1noc4c1COc1ccccc1-4)(C3)C2 | 49
80 | CCCCC(=O)Nc1c(-c2ccccc2)nc2ccccn12 | -3.19
81 | Cc1nnc(SCc2ccc(F)cc2)nc1O | 3.62
82 | COc1ccc(-c2nc3scc(CCNC(=O)c4cc(OC)c(OC)c(OC)c4)n3n2)cc1 | 5.49
83 | COc1ccc(OC)c(CCNC(=O)c2noc3c2COc2ccccc2-3)c1 | 59.5
84 | CCn1c(C(=O)N2CCC(C(=O)NCCOC)CC2)cc2sccc21 | 4.95
85 | Oc1c2nc(S)nc-2cnn1-c1ccccc1 | 87.4
86 | N=C(NOC(=O)C12CC3CC(CC(C3)C1)C2)c1ccc(Cl)cc1 | -0.597
87 | CC1(c2ccccc2)CC(C)(C)N(C(=O)/C=C/c2ccccc2)c2ccccc21 (centres unmarked) | 0.467
88 | CCOC(=O)c1c(CC(C)C)csc1NC(=O)c1ccc(C)cc1 | -5.9
89 | COc1cc(NC(=O)C(C)Oc2ccccc2)cc(OC)c1 (centres unmarked) | -2.8
90 | CCn1c2ccc(OC)cc2c2nc3ccccc3nc21 | -3.13
91 | Nc1c(C(=O)Nc2ccccn2)sc2nc(-c3cccs3)cc(C(F)(F)F)c12 | -5.07
92 | Cc1ccc2nc3c(cc(C(=O)NCC4CCCO4)c(=N)n3CCc3ccccc3)c(=O)n2c1 (centres unmarked) | 0.279
93 | Cc1ccc2c(c1)-c1onc(C(=O)NCc3ccccc3Cl)c1CO2 | 0.589
94 | COc1cccc(CNC(=O)CNC(=S)N(Cc2ccccc2)Cc2cccnc2)c1 | -0.406
95 | CCOC(=O)N1CCN(C(=O)CSc2nc(-c3ccc(C)cc3)cn2-c2ccc(OC)cc2)CC1 | 77.3
96 | CCOc1ccc(-c2nn3c(-c4cc(OC)c(OC)c(OC)c4)nnc3s2)cc1 | 56.2
97 | CCOC(=O)c1c(C)nc(C)c(C(=O)OCC)c1-c1ccc(OC)cc1 | -1.96
98 | CCOc1ccc(CC(=O)Nc2sc3c(c2C(N)=O)CCCC3)cc1OCC | -13.5
